FXN GAA850 act: increases GAA850 frataxin promoter reporter activity. HEK293 lucGAA850 FXN promoter luciferase reporter, 24 h; percent of 10 µM SAHA response. 0.56% of 360,000 active. activation, % at 6 µM;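 active = activation above the average of all compounds screened plus 3 SD, cutoff fixed separately per campaign, cut at about 7.5% in these data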
hgDAF12 agonist: agonists of H. glycines DAF-12 nuclear receptor | HEK293 GAL4-hgDAF12 UAS-luciferase reporter, agonist luminescence; normalized to butyrate control | activation, % at 6.8 µM | 1.8% of 370,000 active | AID 687014;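 active = activation above a cutoff set at the mean of all screened compounds plus 3 SD, cut at about 10% in these data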
DAX1 inh-1: NR0B1 (DAX1) inhibition. HEK293 Gal4-DAX1 luciferase reporter, luminescence. inhibition, % at 6.75 µM. 0.99% of 340,000 active. AID 504766;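 active = inhibition above the mean over all tested compounds plus 3 SD, cut at about 4.2% in these data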;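 note: inhibition shows as a rise in luminescence from relieved DAX1 repression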
Target sequence (P51843 207-470 limits assumed): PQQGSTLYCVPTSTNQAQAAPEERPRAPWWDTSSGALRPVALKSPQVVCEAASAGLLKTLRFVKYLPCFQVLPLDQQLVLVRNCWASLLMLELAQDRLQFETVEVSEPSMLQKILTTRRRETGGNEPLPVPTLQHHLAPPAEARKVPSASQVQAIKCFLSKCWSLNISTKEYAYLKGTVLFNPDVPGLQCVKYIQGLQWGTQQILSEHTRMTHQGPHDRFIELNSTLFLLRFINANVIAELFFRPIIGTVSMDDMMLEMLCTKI
hcDAF-12 act: activates DAF-12 receptor from parasite H. contortus | HEK293 hcDAF-12 lit1-tk-luc reporter, luminescence; 0% DMSO, 100% Δ7-dafachronic acid | activation, % at 6.8 µM | AID 652067 | 1.4% of 370,000 active;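 active = activation above the mean of all tested compounds plus 3 SD, cut at about 5.5% in these data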
ssDAF12 agonist: S. stercoralis DAF-12 activation, primary screen; HEK293 ssDAF-12/GRIP1 lit1-tk-luc reporter, luminescence; % of 3 µM dafachronic acid response; activation, % at 6.8 µM; 1% of 370,000 active;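 active = activation above the mean over all tested compounds plus 3 SD, cut at about 0.9% in these data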
DAX1 inh-2: DAX1 (NR0B1) inhibition, primary screen; inhibition, % at 6.8 µM; HEK293T StAR-luciferase reporter, SF-1/DAX-1 repression relief; AID 652010; 1.1% of 370,000 active;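 active = inhibition above the mean over all tested compounds plus 3 SD, cut at about 3.6% in these data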;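 note: higher inhibition means more luminescence from relief of DAX-1 repression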
LXRb hcDAF ctr: activates human LXR-beta, counter-screen for hcDAF-12 agonists; shares compounds with hcDAF-12 act; HEK293 Gal4-LXR tk-luc reporter, luminescence, 24 h; normalized: DMSO 0%, positive control 100%; activation, % at 6.8 µM; 3,400 tested, under 10 active; AID 743027;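 active = mean percent activation of the reporter above a cutoff set as the average over tested compounds plus their standard deviation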
Target sequence (P55055 whole entry, looked up, the tested form may be a part): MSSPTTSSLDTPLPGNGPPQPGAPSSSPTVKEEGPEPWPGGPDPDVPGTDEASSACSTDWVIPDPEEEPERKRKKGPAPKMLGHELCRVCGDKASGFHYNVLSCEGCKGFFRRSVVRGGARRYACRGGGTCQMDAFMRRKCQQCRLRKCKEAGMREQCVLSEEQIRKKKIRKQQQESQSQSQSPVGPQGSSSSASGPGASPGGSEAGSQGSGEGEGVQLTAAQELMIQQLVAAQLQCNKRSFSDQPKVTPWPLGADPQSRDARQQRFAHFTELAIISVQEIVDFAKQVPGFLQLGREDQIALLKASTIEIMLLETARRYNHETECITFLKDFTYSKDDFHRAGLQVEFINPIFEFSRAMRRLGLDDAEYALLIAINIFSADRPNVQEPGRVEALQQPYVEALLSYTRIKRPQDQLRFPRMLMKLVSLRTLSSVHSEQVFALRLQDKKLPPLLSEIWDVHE
hcDAF12 conf: confirmation of H. contortus DAF-12 agonists. activation, % at 6.8 µM. HEK293 hcDAF-12 lit1-tk-luc reporter, luminescence; % of Δ7-dafachronic acid response. 61% of 3,400 active. shares compounds with hcDAF-12 act;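 active = mean activation across triplicate tests above the threshold derived from the earlier primary screen, cut at about 5.5% in these data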
Of the large screens only hits and unclear results are named; the others gave an inactive call (follow-up assays come after a bar, where shown). An excerpt weighted towards active compounds, which were near 4.5% of everything screened.

O=C(Nc1ccccc1)C1CC(=O)N(Cc2ccccc2)C1 (stereo not given)	none
CC1ON=C(c2ccccn2)N(Cc2ccc(S(C)(=O)=O)cc2)C1=O (stereo not given)	hcDAF-12 act 10.3 (no result: DAX1 inh-1) | LXRb hcDAF ctr inactive | hcDAF12 conf inactive
CCOC(=O)C1(Cc2cccc(OC)c2)CCCN(C(=O)c2cc(C)on2)C1 (stereo not given)	none
COc1cc(C#Cc2c(C=O)n(C)c3ccccc23)cc(OC)c1	hcDAF-12 act 6.9 | LXRb hcDAF ctr inactive | hcDAF12 conf inactive
N#C/C(=C\c1ccc[nH]1)C(=O)Nc1ccccc1Cl	hcDAF-12 act 11.1, ssDAF12 agonist 1.2 | LXRb hcDAF ctr inactive | hcDAF12 conf 11.7
O=C(Nc1ccc2cccnc2c1)c1ccc(Br)cc1	hcDAF-12 act 8.6 | LXRb hcDAF ctr inactive | hcDAF12 conf 7.0
O=C1C=C(Nc2ccc(O)cc2)C(=O)c2ccccc21	hcDAF-12 act 8.8 | LXRb hcDAF ctr inactive | hcDAF12 conf 6.6
COc1ccccc1N1C(=O)C(Cl)=C(Nc2ccccc2O)C1=O	hcDAF-12 act 7.1, ssDAF12 agonist 1.5 | LXRb hcDAF ctr inactive | hcDAF12 conf inactive
O=C(N/N=C\c1ccc(Cl)cc1)c1sccc1-n1cccc1	none
Cc1c(C(=O)Nc2ccc(N3CCOCC3)cc2)oc2ccccc12	hcDAF-12 act 11 | LXRb hcDAF ctr inactive | hcDAF12 conf 8.6
Cc1cc(C)cc(C(=O)O/N=C(\N)c2ccc(Br)cc2)c1	none
Cc1ccccc1-c1nnc(CS(=O)(=O)c2ccccc2)o1	hgDAF12 agonist 11.8, hcDAF-12 act 6.8, ssDAF12 agonist 1.5 | LXRb hcDAF ctr inactive | hcDAF12 conf 7.0
CCc1ccc(-c2cnc3nc[nH]c(=O)c3n2)cc1	none
N#C/C(=C\c1ccccc1)C(=O)N(c1ccccn1)C1CCCCC1	none
CCNC(=O)OCCN1C(=O)CCC12CCC(c1ccc(Cl)cc1)CC2 (stereo not given)	none (no result: FXN GAA850 act, DAX1 inh-1)
NC(=O)c1ccc(NC(=S)NCc2ccco2)cc1	none
O=C(Nc1ccc(C(O)(C(F)(F)F)C(F)(F)F)cc1)c1ccc(F)cc1Cl	none (no result: FXN GAA850 act, DAX1 inh-1, DAX1 inh-2)
Cc1ccc(S(=O)(=O)N(C)c2ccc(OC(C)C(=O)N(C)c3ccccc3)cc2)cc1 (stereo not given)	none
COc1cc(/C=N/Nc2ccc(C(=O)O)cc2)ccc1O	hcDAF-12 act 6.8 | LXRb hcDAF ctr inactive | hcDAF12 conf 6.4
Cc1nn(-c2ccc(Br)cc2)c(=O)c2ccccc12	hgDAF12 agonist 10.7, hcDAF-12 act 11.1, ssDAF12 agonist 1.7 | LXRb hcDAF ctr inactive | hcDAF12 conf 10.9
Cc1ccccc1NC(=O)N1c2ccccc2CC1C (stereo not given)	none
CNC(=O)COC(=O)/C=C/c1c(C)nn(-c2ccccc2)c1C	hcDAF-12 act 8.4 | LXRb hcDAF ctr inactive | hcDAF12 conf inactive
CC(=O)c1ccc(OCc2cc(=O)n3ccsc3n2)cc1	hcDAF-12 act 9.8 | LXRb hcDAF ctr inactive | hcDAF12 conf inactive
C[C@H]1CN([C@@H](C)CO)C(=O)CCCn2cc(nn2)CO[C@@H]1CN(C)C(=O)CCC(F)(F)F	none
Cn1c(-c2ccc3ccccc3n2)[n+](C)c2ccccc21	hcDAF-12 act 10 | LXRb hcDAF ctr inactive | hcDAF12 conf inactive
COC(=O)[C@]12CCCCC=C1N(Cc1ccc(OC)cc1)C(=O)[C@@H]2CC(=O)NCCC(C)C	none (no result: FXN GAA850 act, DAX1 inh-1)
CN(C)c1nc(N)nc(-c2nc3ccccc3s2)n1	hgDAF12 agonist 11.1, hcDAF-12 act 9.3, ssDAF12 agonist 1.6 | LXRb hcDAF ctr inactive | hcDAF12 conf 15.6
C(=C\c1ccc2ccccc2n1)/c1ccccc1	hcDAF-12 act 14, ssDAF12 agonist 1.3 | LXRb hcDAF ctr inactive | hcDAF12 conf 13
CN(C)c1ccc(C(=O)Nc2nc3c(s2)CCCC3)cc1	hgDAF12 agonist 12, hcDAF-12 act 7.7, DAX1 inh-2 3.8 | LXRb hcDAF ctr inactive | hcDAF12 conf 8.4
CCCN(CCC)C1Sc2ccc(C(=O)OC)cc2NC1=O (stereo not given)	none
CCn1c(SCC(=O)Nc2ccc(C(C)=O)cc2)nc2nc3c(cc2c1=O)CCCC3	none
O=C(/C=C/c1ccc(-c2ccccc2[N+](=O)[O-])o1)c1ccco1	hcDAF-12 act 7.9 | LXRb hcDAF ctr inactive | hcDAF12 conf inactive
Cn1c(=O)c(-c2cc(Br)ccc2N)nc2ccccc21	hcDAF-12 act 10.9, ssDAF12 agonist 1.2 | LXRb hcDAF ctr inactive | hcDAF12 conf 12.5
COc1ccccc1CC(=O)Nc1cc2oc3ccccc3c2cc1OC	none
CCN(CC)c1ccc(Nc2nc(-c3cccnc3)cs2)cc1	none
Cc1ccc2c(c1)C(CS(=O)(=O)NCc1ccc(F)cc1)NC2 (stereo not given)	none (no result: FXN GAA850 act, DAX1 inh-1)
Cc1cc(C(=O)N(C)CC2CCCN(CCc3ccc(F)cc3)C2)c(C)o1 (stereo not given)	none
O=C(Cc1nnc(NC(=O)c2ccccc2)s1)N/N=C/c1ccco1	hcDAF-12 act 7.5, ssDAF12 agonist 1.3 | LXRb hcDAF ctr inactive | hcDAF12 conf inactive
CC(C)Oc1ccc(Oc2ccc(C#C[C@H](C)N3C(=O)c4ccccc4C3=O)cc2)cn1	none (no result: FXN GAA850 act, DAX1 inh-1, DAX1 inh-2)
O=C(c1ccc(Cl)cc1)c1cnc(-c2ccccc2)s1	none
Cc1cc(C(=O)N2CCCC(CO)(Cc3ccc(F)cc3)C2)c(C)o1 (stereo not given)	none
CN(C)C(=O)Cn1cc(S(=O)(=O)Cc2ccccc2)c2ccccc21	hcDAF-12 act 6.6 | LXRb hcDAF ctr inactive | hcDAF12 conf inactive
C/C(=N\S(=O)(=O)c1ccc(C)cc1)N(C)C	none
O=C(O)c1cc(-c2ccc(-c3ccc(F)cc3)o2)nc2ccccc12	hgDAF12 agonist 11, hcDAF-12 act 13 | LXRb hcDAF ctr inactive | hcDAF12 conf 6.8
CCOC(=O)c1sc(=NC(=O)c2ccc(C)cc2)n(C)c1C	hgDAF12 agonist 11.2, hcDAF-12 act 9.7, ssDAF12 agonist 1.2 | LXRb hcDAF ctr inactive | hcDAF12 conf 9.7
CC(C)(C)CCNc1nc(-c2ccccn2)nnc1-c1ccccc1	none (no result: FXN GAA850 act, DAX1 inh-1, DAX1 inh-2)
COc1cc(/C=N/Nc2ccccn2)ccc1O	hgDAF12 agonist 12.1, DAX1 inh-1 4.3, hcDAF-12 act 7.3 | LXRb hcDAF ctr inactive | hcDAF12 conf 7.6
COc1ccccc1Cc1c(-c2ccc(F)cc2)nc2ccc(Cl)cn12	hgDAF12 agonist 11, hcDAF-12 act 7.0, DAX1 inh-2 4.0 (no result: FXN GAA850 act, DAX1 inh-1) | LXRb hcDAF ctr inactive | hcDAF12 conf inactive
COC(=O)C1CN(C(=O)C(C)Oc2ccc(F)cc2)c2ccccc2O1 (stereo not given)	none
CN(C)c1nc(/C=C(\C#N)C(N)=O)c(Cl)n1-c1ccc(F)cc1	none

Screening results as filed in PubChem BioAssay.
